We go through 15 compounds from PubChem BioAssay (NCI).

Each structure is given as a SMILES string. The panel holds about 83,000 compounds, 20% with a hit somewhere; the sample as a whole holds those more often.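 A percent growth of 40 corresponds to 60% growth inhibition; 0 means no net growth; -100 means all cells died. Active threshold: below 10.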 The source made the active and inactive calls.

In this assay the test system is OVCAR-8 ovarian. Nature of the assay: NCI-60 one-dose screen, 48 h (100 = growth as untreated, 0 = no growth, -100 = all killed). To be noted: 10 µM unless noted.
In the case of `COc1cc2c3c(c4c5ccccc5[nH]c4c2c(OC)c1OC)C(=O)N(O)C3=O`, the growth is 36.8% (inactive).
Next, `Clc1cc(Cl)cc(Nc2ccc3c(OCCCN4CCOCC4)cccc3n2)c1`: 81.8% (inactive).
Then `C/C(=N/NC(N)=S)C(=O)O`, with 71.2% (inactive); and `CCCCC[C@H]1C/C=C2/C(=O)C(Cl)=C[C@@H]2C/C=C\CCCC(=O)O1`, with -19.1% (active); and `Cn1c2ccccc2c2c3c(c4c5cccnc5[nH]c4c21)C(=O)N(O)C3=O`, with 45.5% (inactive).
Then `O=C1CN(c2ccccc2)C(=O)C1C(=O)Nc1ccc(Cl)c(Cl)c1` (stereo not given), with -9.87% [100 µM] (active); and `CCc1cccc(CC)c1NC(=O)c1sc2nc3c(cc2c1N)CCCC3`, with 84.7% (inactive); and `Cc1cccc2c1NC(=O)[C@@]21[C@H](C(=O)c2ccccc2)[C@]2(C(=O)Nc3ccccc32)[C@H]2CCCN21`, with -17.2% [100 µM] (active).
Turning to `C[C@H]1OC(=O)/C=C/[C@@H](O)[C@@H](O)CCCCCCCC[C@@H]1O`, the growth is 89.6% (inactive).
On to `COc1cccc(-c2nn(-c3ccccc3)cc2-c2ccnc(NCCNS(=O)(=O)c3cccc(F)c3)c2)c1`, for which the growth was 20.2% (inactive).
Then `CCCC(=O)N1CCCCC1CC` (stereo not given), with 95.3% (inactive); and `CC(=O)O[C@@H]1CCN2C(=O)N(C)c3ccccc3[C@@H]2C1`, with 109% (inactive); and `O=C(/C=C\c1ccc2c(c1)OCO2)/C=C/c1ccc2c(c1)OCO2`, with 101% (inactive).
Next, `O=C1NC(c2ccc(Cl)c(Cl)c2)=C/C1=C\c1ccccc1`: 74.4% (inactive).
Next, `O=C1C=Cc2ncccc2C1=O`: 87.8% (inactive).
